According to PubChem BioAssay AID504648 (National Center for Advancing Translational Sciences (NCATS), 2011):
Screen size: about 390,000 compounds; about 610 (0.16%) were called active. Roughly 4% stayed inconclusive and do not appear here. This excerpt belongs to a sample that is enriched for actives. Unmarked numbers belong to inactive results. Calls follow the shape of the dose curve; as a rule, active = well fitted inhibition curve with a large enough effect; inconclusive = small, poorly fitted or top-dose-only effect, or effect the other way, or another doubt; inactive = no such curve, though single readings can be large or run the other way.

Test: Nrf2 qHTS screen for inhibitors: counterscreen for cytotoxicity
Conditions: A549 ARE-Fluc cells, CellTiter-Fluor viability, 18-24 h; series mostly up to 46 µM; activity change, negative = cytotoxicity: at the top concentration
Procedure, shortened: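 A549 ARE-Fluc cells in 5% FBS OPTI-MEM, 5000 cells/well, rested 2 h then exposed to compounds in concentration-response for 18-24 h at 37 °C. Viability by CellTiter-Fluor fluorescence (Ex 405/Em 525) after 30 min; luciferase luminescence (BugLite, 15 min, RT) read afterwards.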
% is scaled to controls: 0 for no effect and ±100 for the full control effect; potency is read from the fitted curve at half-maximal effect.

SMILES	activity change, negative = cytotoxicity	Potency
CCOC(=O)c1c(SCC(=O)Nc2cccc(C)c2C)nc(=O)[nH]c1C	5.98%	
COc1cccc(OC2=NS(=O)(=O)c3ccccc32)c1	8.49% [at 65.3 µM]	
Cc1ccc(NC(=O)C(Cc2ccccc2)NS(=O)(=O)c2ccc3c(c2)oc(=O)n3C)cc1C (stereo not given)	-0.129%	
COc1ccccc1C(=O)OCc1cc(=O)n2nc(-c3cccs3)sc2n1	-1.04%	
O=[S+]([O-])(c1ccc(OC(F)(F)F)cc1)N1CCN([S+](=O)([O-])c2ccc3c(c2)OCCO3)CC1	-2.24%	
CCc1ccccc1NC(=O)N1CCN(C(=O)c2nsc3ccccc23)CC1	7.86%	
CN(C)c1ccc(Nc2c3c4c(cccc4n(C)c2=O)C(=O)c2ccccc2-3)cc1		14.6 µM (active)
COc1ccc(C2=NC(c3ccncc3)=Nc3ccc(Br)cc3N2)cc1	4.44%	
CCCn1c2ccccc2c2cnn(CC(=O)N3CCCC(C(=O)OCC)C3)c(=O)c21 (stereo not given)	11%	
O=C1C2C(c3ccccc3)CC=CC2C(c2ccoc2)N1Cc1ccccc1 (stereo not given)	-12.7%	
CCc1ccc(NC(=O)Cn2c(=O)n(CCC(=O)NCc3ccc4c(c3)OCO4)c(=O)c3ccccc32)cc1	-0.967%	
Cc1ccc(CNC(=O)C2(C(F)(F)F)C/C(=C\CCO)CCCO2)o1 (stereo not given)	-0.0353%	
O=[S+]([O-])(c1ccc2c(c1)OCCO2)N1CCN([S+](=O)([O-])c2c(Cl)cc(Cl)cc2Br)CC1	-1.37%	
CCOC(=O)c1c(C)[nH]c(C)c1S(=O)(=O)N(C)CC(=O)N1CCN(c2ccccc2)CC1	-2.2%	
CC1CCCCN1CC(=O)N1CCCc2c1c(=O)oc1ccc(OCc3ccccc3)cc21 (stereo not given)	-12%	
COc1ccc(Br)cc1C1C2C=CCC(C)C2C(=O)N1Cc1ccccc1 (stereo not given)	-9.11%	
COC(=O)c1ccc(OC)c(Cn2c(=O)n(Cc3ccccc3)c(=O)c3c2c2cc(OC)ccc2n3C)c1	2.6%	
COc1ccc2c(c1OC)C(=O)OC2Nc1nc(-c2ccccc2)cs1 (stereo not given)		20.6 µM (active)
CC(=O)Nc1cc(C(=O)NCc2ccc(F)cc2)ccc1Sc1ccc(F)cc1	-2.42%	
Cc1cc(C)c(NC(=O)Cn2c(SCC(=O)NCc3ccccc3)nc3ccccc32)c(C)c1	-9.69%	
Cn1nnnc1Sc1ncnc2scc(-c3ccccc3[N+](=O)[O-])c12	-8.01%	
O=C(NCc1nnc(C(=O)Nc2ccc(C(F)(F)F)cc2Cl)o1)c1ccccc1	-5.57%	
CCc1ccc(NC(=O)N2CCN(C(=O)c3nsc4ccccc34)CC2)cc1	-8.29%	
O=c1ccc2c(-c3ccccc3S(=O)(=O)O)c3ccc(O)c(O)c3oc-2c1O		13 µM (active)
COc1cccc(C2CC(c3ccccc3)=NN2S(=O)(=O)c2ccccc2)c1OC (stereo not given)	-2.21%	
